Assay results published in PubChem BioAssay AID1159580 (chemical genetic matrix, 2015).
Among all 5,500 compounds or so, about 2,000 (36%) were called active. Not shown: some 18% with an inconclusive outcome. Rule as the data show it: active = normalized growth mostly below about 0.91 (no sharp cut-off); inconclusive = no clear call, values can overlap the other calls; inactive = mostly above about 0.92. This is one part of the list.

Test: chemical genetic growth profiling, strain panel (AID 1159580);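 also: tested at 20 µM; growth read once vehicle control cultures reached saturation at 30 °C; 1 = growth at the plate median or of vehicle wells; lower values mean less growth of the strain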
Settings: growth OD
[1] = S. cerevisiae deletion strains, locus YHR030C, strain SLT2, active compounds read low
[2] = S. cerevisiae deletion strains, locus YJL095W, strain BCK1, active compounds read low

Measured: normalized growth

CN[C@H]1C[C@@H](N)[C@H](O)[C@@H](O[C@@H]2O[C@H](CO)[C@@H]3OC4(O[C@@H]3[C@@H]2O)O[C@H](C(N)CO)[C@H](O)[C@H](O)[C@H]4O)[C@@H]1O (stereo partly specified)
inactive: [1] 1.05 | S. cerevisiae deletion strains, locus YHR079C, strain IRE1, active compounds read low 1.05 | [2] 1.05 | S. cerevisiae deletion strains, locus YJR066W, strain TOR1, active compounds read low 0.982 | S. cerevisiae deletion strains, locus YLR113W, strain HOG1, active compounds read low 1.02 | S. cerevisiae deletion strains, locus YNL183C, strain NPR1, active compounds read low 0.969 | S. cerevisiae deletion strains, locus YOR231W, strain MKK1, active compounds read low 1.03 | S. cerevisiae deletion strains, locus YPL256C, strain CLN2, active compounds read low 1.03

Nc1nc2ncc(C(=O)O)nc2c(=O)[nH]1
inactive: S. cerevisiae deletion strains, locus YAL013W, strain DEP1, active compounds read low 1.01 | S. cerevisiae deletion strains, locus YBR021W, strain FUR4, active compounds read low 1 | S. cerevisiae deletion strains, locus YBR229C, strain ROT2, active compounds read low 1.01 | S. cerevisiae deletion strains, locus YCL029C, strain bik1, active compounds read low 1.03 | S. cerevisiae deletion strains, locus YDL035C, strain GPR1, active compounds read low 1 | S. cerevisiae deletion strains, locus YDL074C, strain BRE1, active compounds read low 1.01 | S. cerevisiae deletion strains, locus YDL101C, strain DUN1, active compounds read low 1.01 | S. cerevisiae deletion strains, locus YDL134C, strain PPH21, active compounds read low 1.01 | S. cerevisiae deletion strains, locus YDL185W, strain tfp1, active compounds read low 1.04 | S. cerevisiae deletion strains, locus YDL192W, strain arf1, active compounds read low 1.03 | S. cerevisiae deletion strains, locus YDR101C, strain arx1, active compounds read low 1.03 | S. cerevisiae deletion strains, locus YDR162C, strain NBP2, active compounds read low 1.03 | S. cerevisiae deletion strains, locus YDR318W, strain mcm21, active compounds read low 1.02 | S. cerevisiae deletion strains, locus YDR388W, active compounds read low 1.02 | S. cerevisiae deletion strains, locus YDR502C, strain sam2, active compounds read low 1.04 | S. cerevisiae deletion strains, locus YEL061C, strain CIN8, active compounds read low 1.01 | S. cerevisiae deletion strains, locus YER110C, active compounds read low 1.05 | S. cerevisiae deletion strains, locus YER155C, strain BEM2, active compounds read low 1.01 | S. cerevisiae deletion strains, locus YER167W, strain BCK2, active compounds read low 1.01 | S. cerevisiae deletion strains, locus YGL078C, strain dbp3, active compounds read low 1.03 | S. cerevisiae deletion strains, locus YGL086W, strain mad1, active compounds read low 1 | S. cerevisiae deletion strains, locus YGL248W, strain PDE1, active compounds read low 1.02 | S. cerevisiae deletion strains, locus YGR078C, strain PAC10, active compounds read low 1.01 | S. cerevisiae deletion strains, locus YGR135W, strain pre9, active compounds read low 1.01 | S. cerevisiae deletion strains, locus YGR252W, strain gcn5, active compounds read low 1.07 | [1] 1.01 | S. cerevisiae deletion strains, locus YHR079C, strain IRE1 (second series), active compounds read low 1.05 | S. cerevisiae deletion strains, locus YHR094C, strain hxt1, active compounds read low 1.04 | S. cerevisiae deletion strains, locus YHR129C, strain ARP1, active compounds read low 1.01 | S. cerevisiae deletion strains, locus YHR200W, strain rpn10, active compounds read low 1 | S. cerevisiae deletion strains, locus YIL066C, strain RNR3, active compounds read low 1.02 | S. cerevisiae deletion strains, locus YIL073C, strain SPO22, active compounds read low 1.1 | S. cerevisiae deletion strains, locus YIL125W, strain kgd1, active compounds read low 1.03 | S. cerevisiae deletion strains, locus YIR030C, strain dcg1, active compounds read low 1.04 | [2] 1.01 | S. cerevisiae deletion strains, locus YJL134W, strain LCB3, active compounds read low 1.01 | S. cerevisiae deletion strains, locus YJL168C, strain set2, active compounds read low 1.05 | S. cerevisiae deletion strains, locus YJL187C, strain SWE1 (second series), active compounds read low 1.01 | S. cerevisiae deletion strains, locus YJR043C, strain POL32, active compounds read low 0.997 | S. cerevisiae deletion strains, locus YKL009W, strain mrt4, active compounds read low 1.02 | S. cerevisiae deletion strains, locus YKL068W, active compounds read low 1.03 | S. cerevisiae deletion strains, locus YKL085W, strain MDH1 (second series), active compounds read low 1.01 | S. cerevisiae deletion strains, locus YKL085W, strain MDH1, active compounds read low 1.01 | S. cerevisiae deletion strains, locus YKR001C, strain vps1, active compounds read low 1.02 | S. cerevisiae deletion strains, locus YLR039C, strain RIC1, active compounds read low 1.03 | S. cerevisiae deletion strains, locus YLR058C, strain SHM2, active compounds read low 1.01 | S. cerevisiae deletion strains, locus YLR102C, strain apc9, active compounds read low 1.04 | S. cerevisiae deletion strains, locus YLR262C, strain YPT6, active compounds read low 1.03 | S. cerevisiae deletion strains, locus YLR268W, strain sec22, active compounds read low 1.04 | S. cerevisiae deletion strains, locus YLR330W, strain CHS5, active compounds read low 1.01 | S. cerevisiae deletion strains, locus YLR342W, strain FKS1 (second series), active compounds read low 0.998 | S. cerevisiae deletion strains, locus YLR371W, strain rom2, active compounds read low 1.06 | S. cerevisiae deletion strains, locus YLR418C, strain cdc73, active compounds read low 1.03 | S. cerevisiae deletion strains, locus YML016C, strain PPZ1, active compounds read low 1.01 | S. cerevisiae deletion strains, locus YML032C, strain rad52, active compounds read low 1.02 | S. cerevisiae deletion strains, locus YML124C, strain tub3, active compounds read low 1.02 | S. cerevisiae deletion strains, locus YMR078C, strain ctf18, active compounds read low 1.05 | S. cerevisiae deletion strains, locus YMR223W, strain ubp8, active compounds read low 1.03 | S. cerevisiae deletion strains, locus YMR307W, strain GAS1, active compounds read low 1.01 | S. cerevisiae deletion strains, locus YNL067W, strain RPL9B, active compounds read low 1.01 | S. cerevisiae deletion strains, locus YNL153C, strain GIM3, active compounds read low 1.01 | S. cerevisiae deletion strains, locus YNL233W, strain BNI4, active compounds read low 1 | S. cerevisiae deletion strains, locus YNL250W, strain rad50, active compounds read low 1.03 | S. cerevisiae deletion strains, locus YNL271C, strain bni1, active compounds read low 1.03 | S. cerevisiae deletion strains, locus YNL298W, strain CLA4, active compounds read low 1.04 | S. cerevisiae deletion strains, locus YNL307C, strain MCK1, active compounds read low 1.06 | S. cerevisiae deletion strains, locus YNL322C, strain KRE1, active compounds read low 1.01 | S. cerevisiae deletion strains, locus YNR052C, strain pop2, active compounds read low 1.03 | S. cerevisiae deletion strains, locus YOL012C, strain htz1 1.02 | S. cerevisiae deletion strains, locus YOL147C, strain pex11, active compounds read low 1.04 | S. cerevisiae deletion strains, locus YOR061W, strain CKA2, active compounds read low 1.02 | S. cerevisiae deletion strains, locus YOR069W, strain VPS5, active compounds read low 1.01 | S. cerevisiae deletion strains, locus YOR136W, strain idh2, active compounds read low 1.04 | S. cerevisiae deletion strains, locus YOR144C, strain elg1, active compounds read low 1.03 | S. cerevisiae deletion strains, locus YOR184W, strain ser1, active compounds read low 1.04 | S. cerevisiae deletion strains, locus YOR316C, strain cot1, active compounds read low 1.06 | S. cerevisiae deletion strains, locus YPL055C, strain LGE1, active compounds read low 1.01 | S. cerevisiae deletion strains, locus YPR119W, strain clb2, active compounds read low 1.03 | S. cerevisiae deletion strains, locus YPR141C, strain kar3, active compounds read low 1.02 | S. cerevisiae deletion strains, locus YPR163C, strain tif3, active compounds read low 1.05 | S. cerevisiae deletion strains, locus YPR167C, strain met16, active compounds read low 1.06 | S. cerevisiae deletion strains, strain wtn01, active compounds read low 1.02 | S. cerevisiae strains, strain wild type, active compounds read low 1.01
